In PubChem BioAssay AID504602 (National Center for Advancing Translational Sciences (NCATS), 2011) one finds outcome data, which are given here for one compound.

Inconclusive results are not listed. Activity calls are given as the source filed them. Calls follow the shape of the dose curve; as a rule, active = well fitted curve in the direction sought with a large enough effect; inconclusive = small, poorly fitted or top-dose-only effect, or effect the other way, or another doubt; inactive = no such curve, though single readings can be large or run the other way.

The test is described as follows: Quantitative high throughput screen to test cell viability of anti-malarial compounds targeting the delayed death phenotype. From the text: The biochemical processes that make this organelle essential for erythrocytic stage parasites are not well understood. However, antibiotics, such as azithromycin and tetracycline, which target the apicoplast translational machinery, have a potent antimalarial effect. […] We have developed a cell-based assay that measures parasite growth based on the expression of an integrated copy of a firefly luciferase reporter. To detect small molecules that cause this 'delayed death' phenotype, erythrocytes infected with the luciferase-expressing parasites were incubated with compounds for either one or two generations, corresponding to 48 and 96 hours, respectively. Compounds that inhibit parasite growth in the second generation, but not the first, should be enriched in antimalarials that target the apicoplast. Growth inhibition is detected by a decrease in luciferase activity. The goal of this counterscreen is to measure the cytoxoxicity (against HepG2 cell line) of a set of anti-malarial compounds that target the delayed death pheonotype as identified by the qHTS assay that inhibit the development of the apicoplast in the malarial parasite Plasmodium falciparum. NIH Molecular Libraries Probe Production Network [MLPCN] […]
Cells were plated at a density of 2000 cells/well/5uL in 1536 well white tissue culture plate with culture medium. […] Luminescence was measured using ViewLux (1 second, slow, 2X).

With `C[C@@H]1CN([C@@H](C)CO)C(=O)c2cc(NC(=O)Nc3ccccc3)ccc2O[C@@H](C)CCCCO[C@H]1CN(C)C(=O)Oc1ccccc1`, the compound was classed as inactive.
